Compounds with a hit are over-represented: about 4% of the library has one in this group of screens.
TWEAK Fn14 block: inhibitors of TWEAK-Fn14 signaling, primary screen, luciferase reporter cells, uHTS; TWEAK-stimulated Fn14 reporter cells, luciferase luminescence, 8 h; inhibition, % at 10 µM; 360,000 compounds, 2% hits; in the data active = inhibition above about 50%
HIF-2a block: HIF-2a reporter inhibitors, primary screen, luminescence, 786-0 RCC cells | inhibition, % at 18.8 µM | AID 624352, 2012 | 360,000 compounds, 0.72% hits | 786-0 RCC cells HIF-2a reporter, luciferase luminescence, overnight;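 active = inhibition of the luminescence signal of 40% or more relative to plate controls, in a single-dose primary screen at 18.75 µM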
CF NFkB block: inhibitors of PAF-induced NF-kB signaling, primary screen, cell-based, GFP fluorescence, uHTS; AID 588850, 2011; inhibition, % at 5 µM; KKLEB NF-kB-GFP reporter, GFP fluorescence overnight; 360,000 compounds, 0.86% hits;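 active = at least 50% inhibition at 5 µM, scaled per plate between neutral and stimulator controls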;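 note: PAF is a Pseudomonas aeruginosa culture filtrate used as stimulus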
Peg3 prom inh: Peg3 promoter-driven luciferase inhibitors, primary screen, cell-based, HeLa, luciferase luminescence; HeLa PEG-Prom luciferase reporter, overnight; 360,000 compounds, 1.7% hits; inhibition, % at 20 µM;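 active = inhibition of at least 50% at 20 µM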
KKLEB cytotox: cytotoxicity in KKLEB CF airway cells, primary screen, cytotoxicity control for CF NF-kB inhibitor project, cell-based, uHTS, fluorescence assay plates; activity change (cytotoxicity), % at 5 µM; 360,000 compounds, 0.36% hits; KKLEB CF airway cells viability, ATPlite luminescence, overnight; hits give low values; cells stimulated with P. aeruginosa culture filtrate; AID 602141, 2011;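 active = corrected activity change at or below -50% at 5 µM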
TROY NFkB inh: inhibitors of TROY-driven NF-kB signaling, primary screen, Q293 LMP1-TROYcd cells, NF-kB luciferase, uHTS. inhibition, % at 10 µM. Q293 LMP1-TROYcd NF-kB luciferase reporter, 4 h. 360,000 compounds, 0.98% hits. AID 1347056, 2019;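 active = compounds whose plate-normalised and pattern-corrected inhibition of the luciferase reporter signal at the single screening dose is 50% or more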
Of the large screens only hits and unclear results are named; the others gave an inactive call.

COc1ccc(NC(=O)N2CCN(C(=O)c3ccco3)CC2)c(OC)c1	none
Cc1ccccc1NC(=O)Cn1cnc2c1c(=O)n(C)c(=O)n2C	none
Cc1ccc(S(=O)(=O)N(C)Cc2ccc(C(=O)N/N=C/c3ccc(OC(F)F)cc3OC(F)F)cc2)cc1	TWEAK Fn14 block 60
O=C1NC[C@H](c2ccccc2)OC(=O)[C@H](Cc2ccc(F)cc2)C/C=C\C[C@H]1CC(=O)N(CCO)Cc1ccccc1	CF NFkB block 102, Peg3 prom inh 54, KKLEB cytotox -86
COC(=O)C1=C(C)N(Cc2ccccc2)C(=NCc2cc(OC)c(OC)c(OC)c2)N[C@H]1c1ccc(Br)cc1	Peg3 prom inh 106
CC(C)(C)NS(=O)(=O)c1cc(C(=O)O)ccc1Cl	none
CN(C)CCCNc1cc(-c2ccccc2)nc2cc(-c3cccc(F)c3)nn12	Peg3 prom inh 101
CCOC(=O)N/C(N)=N/c1nc2ccccc2s1	none
Cc1ccc(-n2ncc3c(N4CCN(c5ccccc5)CC4)ncnc32)c(C)c1	TWEAK Fn14 block 87, Peg3 prom inh 97, TROY NFkB inh 50
CC(=O)c1ccc(NC(=O)/C(Cl)=C/c2ccccc2)cc1	TROY NFkB inh 71
N#CC1=C(SCC(=O)Nc2ccc(C(=O)O)cc2)NC(=O)CC1c1ccco1 (configuration not stated)	TWEAK Fn14 block 98
CCCSc1nc2c(cnn2-c2ccc(C)cc2)c(=O)[nH]1	Peg3 prom inh 61
C#CCOc1c(Cl)cc(/C=C2/C(=O)ON=C2C)cc1OC	TWEAK Fn14 block 63
Fc1ccc(-c2cn3ccccc3n2)cc1	none
Cc1ccc(-c2nc(-c3ccccc3)no2)cc1	TWEAK Fn14 block 62
N#Cc1cc2c(nc1SCC(=O)N1CCCCC1)CCCC2	none
Cn1c(=O)c2c(ncn2CCC(=O)N/N=C/c2ccccc2)n(C)c1=O	none
C=C[C@]1(C)C=C2CCC3[C@](C)(CCC[C@@]3(C)C(=O)O)C2CC1 (some centres not stated)	none
CS(=O)(=O)c1ccc2nc(NC(=O)c3ccc(NS(=O)(=O)c4ccc(F)c(F)c4)cc3)sc2c1	none
N/C(=N\OC(=O)CC1CCCCC1)c1cccnc1	none
CN1CCCC(CN2c3ccccc3Sc3ccccc32)C1 (configuration not stated)	none
COc1ccc(C2c3[nH]c4ccccc4c3C[C@H]3C(=O)N(c4ccccc4C(=O)N4CCC(C(=O)O)CC4)C(=O)N23)cc1 (some centres not stated)	none
COc1ccc(-n2nnnc2C(c2cc3ccccc3o2)N2CCN(C/C=C/c3ccccc3)CC2)cc1 (configuration not stated)	none
C(=NNC1=NCCN1)c1ccnc2ccccc12	none
COc1ccc(Cn2c3ccc(OC)cc3c3nc4ccccc4nc32)cc1	none
CN(C)c1ccc(CNCCC(Cc2ccccc2)c2ccco2)cc1 (configuration not stated)	Peg3 prom inh 50.1
CN(c1ccccc1)S(=O)(=O)c1ccc(NC(=O)c2ccccc2)cc1	none
CSc1ccccc1CNc1nc(NCC2CC2)nc2ccsc12	TROY NFkB inh 51.5
COc1cccc(C2=Cc3ccc(F)cc3C(CC(C)=O)N2c2ccc(C#CC3(O)CCCCC3)cc2)c1 (configuration not stated)	TWEAK Fn14 block 65.0 (no result: CF NFkB block, Peg3 prom inh, KKLEB cytotox)
CC(C)Cc1nc2sc3c(NCc4ccco4)ncnc3c2c2c1COC(C)(C)C2	TWEAK Fn14 block 52
FC(F)(F)c1ccccc1Cc1c(-c2ccc(Cl)cc2)nc2c3ccccc3ccn12	none (no result: CF NFkB block, Peg3 prom inh, KKLEB cytotox)
C=CC[C@@H](CC(=O)N(CCO)Cc1ccccc1)C(=O)N[C@@H](COC(=O)[C@@H](CC=C)Cc1ccc(F)cc1)Cc1c[nH]c2ccccc12	TWEAK Fn14 block 57
CC1CN(CCOCCSc2ccc(Cl)cc2)CC(C)O1 (configuration not stated)	none
CCCc1nc2sc3c(c2c(=O)n1NC(=O)c1ccco1)CC(C)(C)OC3	none
O=S(=O)(c1cccc(NC(=S)N2CCN(c3ccccc3F)CC2)c1)C(F)F	TWEAK Fn14 block 51
NC(=O)COC(=O)c1cc(=O)[nH]c2ccc(S(=O)(=O)Nc3ccc(F)cc3)cc12	none
COC(=O)[C@@]12C[C@@H](CC(=O)NCc3ccc(C)o3)C(=O)N(Cc3ccco3)C1=CCC(C)(C)C2	none (no result: TWEAK Fn14 block, CF NFkB block, Peg3 prom inh, KKLEB cytotox, TROY NFkB inh)
O=S(=O)(Nc1nc2ccccc2nc1N1CCN(CCO)CC1)c1cc(F)ccc1F	none
C#Cc1cccc(Nc2nc(NCc3ccccc3OC)nc3ccsc23)c1	TWEAK Fn14 block 74
COc1ccc(N=C2C(=S)N(c3ccc(OC)cc3)C(=NS(=O)(=O)c3ccccc3)N2c2ccccc2)cc1	none
COc1ccc(CNC(=O)C(c2cccs2)N(Cc2ccco2)C(=O)Cc2cccs2)cc1 (configuration not stated)	Peg3 prom inh 57.2
COc1ccccc1OCC(=O)NCCSCc1ccc(Cl)cc1	Peg3 prom inh 77
O=C(C#Cc1ccccc1)Nc1cccc(F)c1	TWEAK Fn14 block 69.8, CF NFkB block 58.1, KKLEB cytotox -56.7
COc1ccc(CC(N)c2csc(NC(=O)NCc3ccccc3)n2)cc1 (configuration not stated)	none
S=C(Nc1ccccc1)N1CCCCCC1	none
Cc1nc(CN(C)c2ncnc3ccc(-c4ccc5c(c4)OCO5)cc23)cs1	HIF-2a block 55
Cc1ccc2nc(NCC(=O)O)nc(-c3ccccc3)c2c1	none
O=C(O)c1cccc(NC2=C(n3nnc4ccccc43)C(=O)c3ccccc3C2=O)c1	none
CN(C)P(=O)(Nc1cccc2ccccc12)Nc1cccc2ccccc12	TWEAK Fn14 block 76
